Assay results: the supplement of paper PMC6609913
Counter-ions that a name gives are not always drawn. ± gives the standard deviation of the averaged measurements. Whole data set: some 1,300 compounds, median “normalised cell viability” near 1, cut for the lowest 2% near 0.15. Only a selection was taken, and the lowest values are over-represented in it overall.

Test system: V-C8 + BRCA2 (BRCA2-proficient hamster cells)
Test: normalised cell viability (fraction of plate median); higher = more viable cells (less toxic)
Details: 5 µM
In short: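 Cell viability was measured with a resazurin assay, normalised to the plate median (modified robust per cent of sample) and averaged over triplicate wells. Hamster V-C8 cells lacking BRCA2 and V-C8 cells with BRCA2 restored were seeded in 96-well plates. After 24 h, library drugs from 10 mM DMSO stocks were added at a final 5 μM in 100 μl medium and left for 3 days (screen 1) or 6 days (screen 2), with solvent-only wells alongside.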

SMILES | normalised cell viability (treatment time: 3 days) | normalised cell viability (treatment time: 6 days)
C=C1[C@@H]2CC[C@H]3[C@]4(C)C[C@H](O[C@@H]5O[C@H](CO)[C@@H](OS(=O)(=O)O)[C@H](OS(=O)(=O)O)[C@H]5OC(=O)CC(C)C)C[C@@H](C(=O)O)[C@H]4CC[C@]3(C2)[C@@H]1O [Atractyloside potassium salt] | 1.08 ± 0.093 | 1.15 ± 0.031
C[C@@H]1C[C@@H]([C@H](O)CC2CC(=O)NC(=O)C2)C(=O)[C@@H](C)C1 [Cycloheximide] | 0.146 ± 0.008 | 0.138 ± 0.016
C[CH2][Hg][S]c1ccccc1C(=O)[O-].[Na+] [Thimerosal] | 0.106 ± 0.0062 | 0.118 ± 0.007
O=C(CCCN1CCC2(CC1)C(=O)NCN2c1ccccc1)c1ccc(F)cc1 [Spiperone] | 1.07 ± 0.04 | 0.997 ± 0.072
CC(CCc1ccccc1)NC(C)C(O)c1ccc(O)cc1 (stereo unspecified) [Nylidrin] | 1.02 ± 0.0065 | 1.02 ± 0.051
COc1ccc2c(c1)[C@]13CCCC[C@@H]1[C@H](C2)N(C)CC3 [Dextromethorphan hydrobromide monohydrate] | 1.13 ± 0.078 | 1.02 ± 0.054
C[C@]12C[C@H]3S[C@H]3C[C@@H]1CC[C@@H]1[C@@H]2CC[C@]2(C)[C@@H](O)CC[C@@H]12 [Epitiostanol] | 1.02 ± 0.019 | 1.05 ± 0.022
CCCC(C)(COC(N)=O)COC(=O)NC(C)C (stereo unspecified) [Carisoprodol] | 0.992 ± 0.042 | 1.09 ± 0.04
CO[C@]12C[C@@H](COC(=O)c3cncc(Br)c3)CN(C)[C@@H]1Cc1cn(C)c3cccc2c13 [Nicergoline] | 0.81 ± 0.019 | 0.926 ± 0.01
COc1cc([C@@H]2c3cc4c(cc3[C@H](O)[C@H]3COC(=O)[C@H]23)OCO4)cc(OC)c1OC [Podophyllotoxin] | 0.143 ± 0.0046 | 0.136 ± 0.016
CCC(=O)O[C@@](Cc1ccccc1)(c1ccccc1)[C@@H](C)CN(C)C [Levopropoxyphene napsylate] | 0.979 ± 0.083 | 1.058 ± 0.0096
CC(C)[N+](C)(CCC(C(N)=O)(c1ccccc1)c1ccccc1)C(C)C [Isopropamide iodide] | 1.04 ± 0.062 | 1.02 ± 0.11
C[C@]12CC[C@H](O)C[C@H]1CC[C@@H]1[C@@H]2C[C@@H](O)[C@]2(C)[C@@H](C3=CC(=O)OC3)CC[C@]12O [Digoxigenin] | 0.962 ± 0.11 | 0.986 ± 0.056
CC(C)(N)Cc1ccccc1 [Phentermine hydrochloride] | 1 ± 0.041 | 0.995 ± 0.023
Fc1ccc(C(OCCN2CCN(CCCc3ccccc3)CC2)c2ccc(F)cc2)cc1 | 0.18 ± 0.0028 | 0.191 ± 0.0064
CCCCCC[C@H]1C(=O)O[C@H](C)[C@H](NC(=O)c2cccc(NC=O)c2O)C(=O)O[C@@H](C)[C@@H]1OC(=O)CC(C)C [Antimycin A] | 0.148 ± 0.012 | 0.124 ± 0.011
CNCC(O)c1ccc(O)cc1 (racemic) [(+,-)-Synephrine] | 1.01 ± 0.085 | 1.01 ± 0.022
CCC(=O)O[C@H]1CC[C@H]2[C@@H]3CCC4=CC(=O)CC[C@]4(C)[C@H]3CC[C@]12C [Testosterone propionate] | 0.906 ± 0.085 | 1 ± 0.1
